Only some compounds are listed: those with a hit (about 21% of all), similar ones and a draw of the others.
IL1B secr inh – inflammasome signaling inhibition, IL-1 beta readout. activity change, % at 57.5 µM. hit rate 4.7% among 360,000. THP-1 LPS/ATP IL-1B secretion, AlphaLISA, 16 h; hits give low values. AID 743279; in the data active = activity change below about -50%; inconclusive = mostly about -30% to -49%
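Secreted IL-1B measured by AlphaLISA bead assay after 16 h compound exposure of THP-1 cells; compounds (final up to 57.5 uM) added 1 h before LPS (250 ng/mL) and ATP (1.25 mM) stimulation; lower signal means less secretion.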
TDP1 cell noCPT – qHTS for Inhibitors of human tyrosyl-DNA phosphodiesterase 1 (TDP1): qHTS in cells in absence of CPT; hit rate 15% among 420,000; DT40 Tdp1-/- hTDP1 cells, no CPT, ATP luminescence, 48 h; AID 686978, 2013; Potency, µM (top dose mostly 46.2 µM), for the others: at the top dose activity change, negative = growth inhibition, most hits filed as inhibitors; also: potency is read from the fitted curve at half-maximal effect; nearly all actives have a fitted effect of over 55% in size
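DT40 Tdp1-/-;hTDP1 cells, no CPT (DMSO vehicle only), 400 cells/well; compounds pin-transferred; ≥48 hr, 37 °C; CellTiter-Glo 30 min RT dark, luminescence read.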
RORg inh – inhibitors of mouse ROR gamma transcriptional activity | Drosophila S2 Gal4-RORgamma UAS-luciferase reporter, 20 h | hit rate 5.4% among 310,000 | AID 2551 | Potency, µM (titrated, usually from 53.6 µM), for the others: at the highest dose activity change, negative = inhibition, most hits filed as inhibitors; also: potency is read from the fitted curve at half-maximal effect; nearly all actives have a fitted effect of over 60% in size
Target sequence (P51450 whole entry, looked up, the tested form may be a part): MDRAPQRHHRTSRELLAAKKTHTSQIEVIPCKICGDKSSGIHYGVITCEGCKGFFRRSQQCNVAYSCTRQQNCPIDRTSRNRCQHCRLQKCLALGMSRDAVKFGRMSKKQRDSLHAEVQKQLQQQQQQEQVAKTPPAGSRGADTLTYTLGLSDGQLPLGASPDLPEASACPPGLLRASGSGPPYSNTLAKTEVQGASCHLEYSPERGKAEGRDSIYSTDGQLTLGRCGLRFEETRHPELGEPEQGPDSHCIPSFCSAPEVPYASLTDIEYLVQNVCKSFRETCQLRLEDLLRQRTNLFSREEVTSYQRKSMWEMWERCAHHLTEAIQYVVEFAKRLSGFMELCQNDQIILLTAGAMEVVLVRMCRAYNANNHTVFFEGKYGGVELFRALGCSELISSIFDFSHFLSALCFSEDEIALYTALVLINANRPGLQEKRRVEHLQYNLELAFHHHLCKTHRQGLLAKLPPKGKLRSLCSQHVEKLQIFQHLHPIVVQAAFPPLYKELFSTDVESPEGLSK
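In this cell-based reporter format, copper sulfate (700 uM final) drives Gal4–ROR gamma fusion expression from a metallothionein promoter in Drosophila Schneider cells; compounds preincubated 1 hr, reporter read after 20 hr at ambient temperature.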
ELG1 DNA repair – blocks ELG1-dependent DNA repair in HEK293T cells; Potency, µM (titrated, usually from 46.1 µM), without a hit: top-dose activity change, negative = inhibition, actives largely listed as inhibitors; hit rate 2.3% among 330,000; HEK293T ELG1-luciferase reporter, luminescence, 16 h; DNA damage induced by 5-fluorouridine; also: potency is read from the fitted curve at half-maximal effect; nearly all actives have a fitted effect of over 55% in size
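Quantitative HTS, concentration-response format. 2,000 cells/well co-treated with 5-fluorouridine and compound, 16 hr in 5% CO2 at 37 °C; ONE-Glo luminescence read after 30 min.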
VP16 counter – counter-screen for ROR gamma inhibitors: Gal4-VP16 reporter; Drosophila S2 Gal4-VP16 UAS-luciferase, luminescence, 20 h; Potency, µM (highest dose often 53.6 µM), without a hit: at the highest dose activity, negative = inhibition, hits mostly inhibitors; hit rate 3.5% among 310,000;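 also: Gal4-VP16 expression switched on by copper sulfate through the metallothionein promoter; potency is read from the fitted curve at half-maximal effect; nearly all actives have a fitted effect of over 50% in size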
DT40 TDP1 CPT – DT40-hTDP1 cell growth loss with CPT. chicken DT40 Tdp1-/-;hTDP1 cells + 20 nM CPT, ATP luminescence, 48 h. Potency, µM (doses to about 46.2 µM), without a hit: at the highest dose activity change, negative = growth inhibition, actives largely listed as inhibitors. hit rate 12% among 420,000; also: potency is read from the fitted curve at half-maximal effect; nearly all actives have a fitted effect of over 55% in size
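Cell growth measured by CellTiter-Glo luminescence after a minimum 48 h, 37 C compound exposure with 20 nM CPT in Tdp1-knockout DT40 cells stably expressing hTDP1, seeded 400/well; qHTS titration format.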
Active calls of the source: *; ? = inconclusive; . = no result shown; [ ] = dose if it differs, or a comment. Unless noted, calls follow the shape of the dose curve; as a rule, active = well fitted curve in the direction sought with a large enough effect; inconclusive = small, poorly fitted or top-dose-only effect, or another doubt; inactive = no such curve, though single readings can be large; an effect the other way counts as inactive or inconclusive. % is scaled to controls: 0 for no effect and ±100 for the full control effect.

SMILES	IL1B secr inh	TDP1 cell noCPT	RORg inh	ELG1 DNA repair	VP16 counter	DT40 TDP1 CPT
Cn1ccc2cc(-c3csc(N4CCC(C(N)=O)CC4)n3)ccc21	.	.	.	12%	.	.
Cc1oc(-c2cccc(Cl)c2)nc1CN1CCCC(C(=O)NCc2ccc(Cl)cc2)C1 (stereo not drawn)	.	7.3µM*	.	.	.	8.2µM*
Cc1cc(C)n(-c2nc3ccccc3nc2Nc2cccc(C(=O)NCCc3ccccc3)c2)n1	.	?	.	.	.	-22%
CC(C)CCNc1nc2c(S(=O)(=O)c3ccc(Br)cc3)nnn2c2ccsc12	.	-24%	.	.	.	?
COc1ccc(CCNC(=O)c2cc(=O)c3cc(C)cc(C)c3o2)cc1OC	.	23µM*	.	.	.	21µM*
CCCOc1ccccc1NC(=O)/C=C/C(N)=O	-6	2.5µM*	4µM*	4%	4.5µM*	1.3µM*
C[C@H](CO)N1C[C@H](C)[C@@H](CN(C)S(C)(=O)=O)Oc2c(NC(=O)C3CCCCC3)cccc2C1=O	-10	-5%	.	18%	.	-14%
Cc1cc(C(=O)NN)c2cc(Br)ccc2n1	21	1%	2%	0%	-10%	-4%
Cc1cccc(CNC(=O)CS(=O)(=O)c2cccc3nsnc23)c1	.	9%	.	.	.	7%
COc1ccc([N+](=O)[O-])cc1/C=N/NC(=O)CNC(=O)C(c1ccccc1)c1ccccc1	11	?	?	-22%	?	?
CCn1cc(S(=O)(=O)Nc2cc(C)ccc2F)cn1	5	10%	2%	-5%	-4%	1%
COc1cc2oc(=O)cc(-c3ccc(-c4ccc(F)c(Cl)c4)cc3)c2c(OC)c1OC	24	15µM*	-1%	0%	-9%	18µM*
COc1cc(CN(C(=O)COc2ccc(Cl)cc2)c2ccccn2)cc(OC)c1OC	.	8.2µM*	.	.	.	18µM*
CCOC(=O)N1CCC(NC(=O)CSCc2nc(-c3ccccc3Cl)oc2C)CC1	?	?	14%	?	-10%	?
Cc1cc(C)c2nc(-c3cccc(Cl)c3)c(C)c(C(=O)N3CCOCC3)c2c1	-82*	?	4%	-21%	-7%	?
Cc1cc(NC(=O)Nc2ccc3c(ccn3C)c2)sn1	-100*	?	?	.	-6%	?
Cc1ccc([N+](=O)[O-])c(OCCN2CCC(Cc3ccccc3)CC2)c1	-99*	?	2%	11%	-6%	?
C/C=C/C1=Cc2ccccc2C(C(C(=O)OC)C(=O)OC)N1C(=O)OC (stereo not drawn)	.	.	-27%	.	-14%	.
COc1cc(/C=N/OCC(=O)Nc2cc(C)cc(C)c2)ccc1OCc1ccc(Cl)cc1	-5	13µM*	-1%	?	0%	?
Cn1c(C(=O)N2CCCC(Nc3ccc(F)cc3)C2)cc2ccccc21 (stereo not drawn)	21	-10%	1%	-2%	-2%	11%
CC1=Nc2ccccc2/C1=C(/C)c1c(C)[nH]c2ccccc12	.	?	.	.	.	-2%
COC(=O)C(C)Sc1ncnc2c1c(-c1ccccc1)cn2-c1ccc(F)cc1 (stereo not drawn)	.	16µM*	.	.	.	4.1µM*
O=C(Nc1ccc(Cl)cc1)/C(=C/c1ccc([N+](=O)[O-])cc1)c1nc2ccccc2s1	.	.	5µM*	?	5µM*	.
COCCCN=C1NN=C(c2cc(C)n(Cc3ccco3)c2C)CS1	35	0.029µM*	?	?	?	0.65µM*
COc1ccc(CNC(=O)[C@H](C)[C@@H]2C[C@@]2(C)[C@@H](NC(=O)OCc2ccccc2)c2ccccc2)cc1OC	-27	12µM*	?	?	9%	15µM*
SMILES	IL1B secr inh	TDP1 cell noCPT	RORg inh	ELG1 DNA repair	VP16 counter	DT40 TDP1 CPT
CCOC(=O)c1c(NC(=S)Nc2ccc(C)cc2)sc2c1CCC2	28	?	6.3µM*	16%	?	?
COC(=O)c1ccccc1NS(=O)(=O)c1ccc(NC(C)=O)cc1	-84*	-16%	15%	-8%	-25%	-3%
O=C(NC1CCCCC1)C(c1ccc2ncccc2c1)N(Cc1ccco1)C(=O)c1ccc2c(c1)OCCO2 (stereo not drawn)	-5	?	11%	?	4%	?
COC[C@H]1CCCN1c1ccc2c(c1)O[C@@H](COCc1ccccc1)CN([C@H](C)c1ccccc1)S2(=O)=O	-9	13µM*	.	.	.	9.2µM*
CN1/C(=C/C(=S)NC(=O)C2(C)CC2(Cl)Cl)C(C)(C)c2ccccc21 (stereo not drawn)	-13	23µM*	4.5µM*	?	?	?
COc1ccc(C(C(=O)NC2CCCCC2)N(Cc2cccs2)C(=O)Cc2c[nH]c3ccccc23)cc1OC (stereo not drawn)	?	21µM*	?	?	-7%	13µM*
Cc1ccc(SC[C@H](c2ccccc2)N2CCN(CC(C)C)CCC2=O)cc1	-6	12µM*	18%	?	-3%	16µM*
COC(=O)c1ccc(CN2C(=O)NC3(CCC(C)CC3)C2=O)cc1 (stereo not drawn)	20	-16%	19%	?	-10%	5%
CCc1nc2ccc(C(=O)Nc3ccc4c(c3)OCC(=O)N4)cn2c1N(CC)Cc1cccc(Br)c1	0	-78%	.	.	.	18µM*
CN(C)CCc1c[nH]c2ccc(CC3COC(=O)N3)cc12 (stereo not drawn)	.	.	-17%	.	4%	.
CNCc1ccccc1Sc1ccc(O)c(O)c1	-125*	4.1µM*	8.9µM*	-18%	7.1µM*	2.6µM*
Cc1ccc([S+](=O)([O-])N(c2ccccc2)[S+](=O)([O-])C(F)(F)F)cc1	.	.	-21%	.	-3%	.
COC(=O)c1c(C(=O)c2ccc(Br)cc2)n(C)c2ccccc12	11	?	.	9%	.	?
COc1ccc(C2=NC(c3ccc(Cl)cc3)C(c3ccc(Cl)cc3)N2C(=O)N2CCNC(=O)C2)c(OC(C)C)c1 (stereo not drawn)	.	.	?	.	13%	.
Cc1cccc(C(=O)OCC(=O)c2cccc(Br)c2)c1O	-7	8%	9%	?	4%	-6%
Cc1ccc(C(=O)NC(=S)N2CCCCCC2)cc1	-23	-2%	.	?	.	-18%
CCOc1ccc(OCCC(=O)OCC(=O)N(CC)c2c(N)n(Cc3ccccc3)c(=O)[nH]c2=O)cc1	-1	?	.	.	.	?
